Only a selection was taken, and hits are over-represented in it overall.
U2OS ROS induce: ROS inducers in U2OS cancer cells, primary screen, cell-based, H2DCF-DA fluorescence; ROS induction (% of piperlongumine), % at 10 µM; U2OS ROS induction; AID 624156, 2012; 2% of 46,000 active; in the data active = ROS induction above about 79%, passing the limit was not always enough;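 note: 0% = DMSO vehicle median and 100% = reference compound median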
* marks the source's active call; other numbers are inactive results.

COc1cc(C)c(Br)cc1S(=O)(=O)NCc1ccco1 was read as U2OS ROS induce -13.
For Cc1ccc(N(C)S(=O)(=O)c2cc(Br)cnc2N)cc1 the results were U2OS ROS induce -3.
Screening C[C@@H]1CN([C@@H](C)CO)C(=O)CCCn2nncc2CO[C@H]1CN(C)S(=O)(=O)c1ccc(Oc2ccccc2)cc1 returned U2OS ROS induce 28.
For C[C@H](CO)N1C[C@H](C)[C@@H](CN(C)S(=O)(=O)c2ccccc2)OCc2cn(nn2)CCCC1=O the results were U2OS ROS induce 9.
For CCOc1ccc2nc(Nc3nc(C)c(CCC(C)C)c(=O)[nH]3)nc(C)c2c1 the results were U2OS ROS induce 0.
Screening O=C(NCCOc1cccc(C(F)(F)F)c1)c1cccc(NC2=NC3CS(=O)(=O)CC3S2)c1 (configuration not stated) returned U2OS ROS induce -2.
C[C@@H]1CN([C@H](C)CO)C(=O)Cc2cc(NC(=O)C3CCCCC3)ccc2O[C@H]1CN(C)CC1CC1 was read as U2OS ROS induce 95*.
Screening CCOC(=O)c1c(C)oc2ccc(OCc3cccc([N+](=O)[O-])c3)cc12 returned U2OS ROS induce 3.
Screening Nc1ncnc2c1ncn2C1OC(CO)[C@H](O)[C@@H]1S (some centres not stated) returned U2OS ROS induce 0.
Screening CS/C(NCC1CC1)=C(/C#N)C(=O)c1ccc(Cl)cc1 returned U2OS ROS induce 196*.
O=C(Cc1cccc2ccccc12)Nc1ccc(I)cc1 was read as U2OS ROS induce -11.
`COc1ccccc1-c1cc(C(F)F)n2ncc(C(=O)NCc3cccnc3)c2n1` gave U2OS ROS induce 116*.
`O=C(O)CCC(=O)N1N=C(c2c(-c3ccccc3)c3cc(Cl)ccc3[nH]c2=O)CC1c1ccccc1` (configuration not stated) gave U2OS ROS induce -7.
`C[C@H]1CN([C@@H](C)CO)C(=O)c2cc(NC(=O)Cc3cn(C)c4ccccc34)ccc2O[C@@H]1CN(C)Cc1ccc(C(F)(F)F)cc1` gave U2OS ROS induce 122*.
For O=C(NCCC1=CCCCC1)c1ccc(Cn2c(=S)[nH]c3cc4c(cc3c2=O)OCO4)cc1 the results were U2OS ROS induce 42.
`C=C1C(=O)O[C@@H]2/C=C(\CO)CCC/C(C)=C/[C@H](O)C12` (some centres not stated) gave U2OS ROS induce 45.
For COc1ccc(OC)c(N(C)S(=O)(=O)c2cc(Br)cnc2N)c1 the results were U2OS ROS induce -3.
CC/C=C\C=C1\C(=O)C=CC1CCCCCCCC(=O)O (configuration not stated) was read as U2OS ROS induce 87*.
`Cc1[nH]n(-c2ccccc2)c(=O)c1/C=C1\C=NN=C1c1ccccc1` gave U2OS ROS induce 106*.
`CC1(C)O[C@@H]2[C@H](O1)[C@@H](CO)O[C@H]2n1cnc2c(N)ncnc21` gave U2OS ROS induce 85*.
For C[C@H]1CN([C@@H](C)CO)C(=O)c2cc(NC(=O)Nc3cccc4ccccc34)ccc2O[C@@H]1CN(C)Cc1ccc2c(c1)OCO2 the results were U2OS ROS induce 120*.
O=C(CSc1ncnc2c1nnn2Cc1ccc(F)cc1)OCc1ccccc1 was read as U2OS ROS induce 46.
Screening COCCOC(=O)N1C(=O)[C@@]2(c3ccccc31)[C@H](C(=O)NC[C@H](O)c1ccccc1)[C@H]1C(=O)O[C@H](c3ccccc3)[C@H](c3ccccc3)N1[C@@H]2c1ccc(O)cc1 returned U2OS ROS induce 41.
Screening COc1ccc(CCNc2ccncn2)cc1OC returned U2OS ROS induce -8.
Screening CC1CCN(C(=O)CNC(=O)c2cccs2)CC1 returned U2OS ROS induce -7.
Screening CCN1/C(=C\C(=S)Nc2ccccc2)Sc2ccccc21 returned U2OS ROS induce 66.
For CC(C)(C)c1ccc(-c2nnc(SCC(=O)Nc3ccccc3[N+](=O)[O-])o2)cc1 the results were U2OS ROS induce 1.
`Cc1cc(C)cc(NC(=O)NCc2csc(-c3cccs3)n2)c1` gave U2OS ROS induce 4.
CCCOc1c(-c2ccc3ccccc3n2)cnc2ccccc12 was read as U2OS ROS induce -1.
O=C(NCCc1nc2ccccc2n1Cc1ccccc1)c1ccccc1 was read as U2OS ROS induce -5.
Screening Cc1nn(C)cc1CNC(=O)c1cnn2c(C(F)F)cc(C3CC3)nc12 returned U2OS ROS induce 13.
`O=C(NCc1ccccc1)c1cnn(-c2ccccc2)c1-n1cccc1` gave U2OS ROS induce -1.
For C[C@@H]1CCCCO[C@H](CN(C)C(=O)Nc2cccc3ccccc23)[C@@H](C)CN([C@H](C)CO)C(=O)c2cc(NC(=O)Nc3cccc4ccccc34)ccc2O1 the results were U2OS ROS induce 53.
COc1ccc(CN(C)C[C@@H]2Oc3ccc(NC(=O)Nc4ccc(OC)cc4)cc3CC(=O)N([C@H](C)CO)C[C@@H]2C)cc1 was read as U2OS ROS induce -15.
For Cc1ccc(NC(=O)CNS(=O)(=O)c2ccccc2)c(C(=O)c2ccccc2)c1 the results were U2OS ROS induce -5.
`COC(=O)c1ccc2c(c1)N(C)C(=O)/C(=C/c1ccccc1OC)S2` gave U2OS ROS induce 9.
`Cc1ccc(C)c(NC(=O)Cn2cccc2)c1` gave U2OS ROS induce 33.
Screening CCOc1ccccc1/C=N\n1cnnc1 returned U2OS ROS induce -13.

Screens deposited in PubChem by Broad Institute.
